Reference: PubChem BioAssay AID2409 (Southern Research Specialized Biocontainment Screening …, 2010)
Entries with a potency or affinity are not part of this list. The source made the active and inactive calls. No rule for the calls is given here.

assay: VEEV CPE inhibition, infected Vero cells, confirmatory, 66.6 µM top concentration (AID 2409); conditions: series mostly up to 66.6 µM

| Compound | outcome |
| --- | --- |
| O=C(CSc1nc2ccccc2c(=O)n1-c1ccc(F)cc1F)Nc1ccc2c(c1)CCC2 | inactive |
| COc1ccc(-c2csc(N(C)C(=O)c3ccccc3Cl)n2)cc1 | inactive |
| O=C(CSc1nc2ccccc2c(=O)n1-c1ccccc1F)Nc1ccc2c(c1)CCC2 | inactive |
| O=C(CSc1nc2ccccc2c(=O)n1-c1ccc(F)cc1F)Nc1ccc(N2CCOCC2)cc1 | inactive |
| O=C(CSc1nc2ccccc2c(=O)n1-c1ccc(F)cc1)Nc1ccc2c(c1)CCC2 | inactive |
| O=c1c2cc(I)ccc2nc2n1CCC2 | inactive |
| Cc1ccc2nc3n(c(=O)c2c1)CCC3 | inactive |
| CC1(O)c2cc(Br)ccc2N=C2CCCN21 (stereo not drawn) | inactive |
| CC(=O)Nc1ccc2nc3n(c(=O)c2c1)CCC3 | inactive |
| O=C(CSc1nc2ccccc2c(=O)n1-c1ccc(F)cc1)Nc1cccc2ccccc12 | inactive |
| O=c1c2c(F)cccc2nc2n1CCC2 | inactive |
| O=C(CSc1nc2ccccc2c(=O)n1-c1ccc(F)cc1)Nc1ccc2c(c1)OCCO2 | inactive |
| COc1ccc(-c2csc(N(Cc3ccccc3)C(=O)c3ccccc3Cl)n2)cc1 | inactive |
| COc1ccccc1NC(=O)CSc1nc2ccccc2c(=O)n1-c1ccc(F)cc1 | inactive |
| O=C(CSc1nc2ccccc2c(=O)n1-c1ccc(F)c(Cl)c1)Nc1ccc2c(c1)CCC2 | inactive |
| OC1c2cc(Br)ccc2N=C2CCCCCN21 (stereo not drawn) | inactive |
| CC1CC(C)CN(C(=O)CSc2nc3ccccc3c(=O)n2-c2ccc(F)cc2)C1 (stereo not drawn) | inactive |
| O=[N+]([O-])c1ccc2c(c1)C(O)N1CCCC1=N2 (stereo not drawn) | inactive |
| Cc1cccc2c(=O)n3c(nc12)CCC3 | inactive |

| Compound | outcome |
| --- | --- |
| O=C(CSc1nc2ccccc2c(=O)n1-c1ccc(Cl)c(Cl)c1)Nc1ccc2c(c1)CCC2 | inactive |
| O=c1c2cccc(Cl)c2nc2n1CCC2 | inactive |
| Cc1cccc2nc3n(c(=O)c12)CCC3 | inactive |
| OC1c2cc(I)ccc2N=C2CCCN21 (stereo not drawn) | inactive |
| CCCN(C(=O)c1ccccc1Cl)c1nc(-c2ccc(OC)cc2)cs1 | inactive |
| O=C(CSc1nc2ccc(F)cc2c(=O)n1-c1ccccc1)Nc1ccc2c(c1)CCC2 | inactive |
| COc1cccc(-n2c(SCC(=O)Nc3ccc4c(c3)CCC4)nc3ccccc3c2=O)c1 | inactive |
| OC1c2c(F)cccc2N=C2CCCCN21 (stereo not drawn) | inactive |
| Cc1cc(OC(=O)c2c(F)cccc2F)n(Cc2ccccc2)n1 | inactive |
| O=c1c2cc(Cl)cc(Cl)c2nc2n1CCC2 | inactive |
| OC1c2c(F)cccc2N=C2CCCCCN21 (stereo not drawn) | inactive |
| O=C(CSc1nc2ccccc2c(=O)n1-c1ccccc1)Nc1ccc2c(c1)CCC2 | inactive |
| OC1c2c(F)cccc2N=C2CCCN21 (stereo not drawn) | inactive |
| O=c1c2cc([N+](=O)[O-])ccc2nc2n1CCC2 | inactive |
| O=C(CSc1nc2cccc(I)c2c(=O)n1-c1ccccc1)Nc1ccc2c(c1)CCC2 | inactive |
| OC1c2cc(Br)ccc2N=C2CCCCN21 (stereo not drawn) | inactive |
| O=C(CSc1nc2cccc(F)c2c(=O)n1-c1ccccc1)Nc1ccc2c(c1)CCC2 | inactive |
| O=c1c2cc(Br)ccc2nc2n1CC/C2=C/c1ccccc1 | inactive |
| Nc1ccc2nc3n(c(=O)c2c1)CCC3 | inactive |
